Experiment [1] deals with PU.1 (IVT) (UniProt P17947 1-270). The experiment is described as follows: protein-binding microarray (PBM); 20 mM HEPES pH 7.9, 100 mM NaCl, 1 mM DTT, 0.2 mg/mL BSA, 0.02% Triton X-100, 2% milk, 0.4 mg/mL salmon testes DNA; 1 h; temperature not stated; high values mean tight binding. The following applies: dsDNA, one strand shown. The essentials: (§1)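 Custom double-stranded DNA microarrays bearing 20-bp genomic sites and single-nucleotide variants (10 probes per site, 5 per orientation) were incubated for 1 h with full-length untagged PU.1 made by coupled human in vitro transcription/translation, in HEPES pH 7.9 with 100 mM NaCl, 2% milk and salmon testes DNA. Anti-PU.1 and a fluorescent secondary antibody detected the bound protein. Each binding value is a z-score from scanned fluorescence after linear-regression normalisation.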

Experiment [2] shares this target. The experiment is described as above. Particulars: dsDNA, one strand shown. The essentials:
as §1
The source holds these as a separate data set.

In all, about 3,700 sequences were measured (“z-score”: median about 4, highest 2% from about 8.4 on). For the sample, the highest values were picked, then their nearest neighbours and some sequences at random.

In the experiment with PU.1 (IVT) [1], “GCCTAGCACAAAAAGGGGAAGTGACTTTCGTGCTAGGTCTTGATTCGCTTGACGCTGCTG” displayed a binding signal of 8.66 z-score.

As for “GCCTAGCACAAAAAAAGGAAGTCTGTTTTGTGCTAGGTCTTGATTCGCTTGACGCTGCTG”, in the experiment with PU.1 (IVT) [2], the binding signal stood at 6.43 z-score.

In the experiment with PU.1 (IVT) [1], “GCCTAGCACAAAGAAGGGAAGTGACTTGCGTGCTAGGTCTTGATTCGCTTGACGCTGCTG” gave a binding signal of 3.86 z-score.

On to “GCCTAGCACAAAAAGGGGAAGTCAATTTTGTGCTAGGTCTTGATTCGCTTGACGCTGCTG”, for which the binding signal with PU.1 (IVT) [1] stood at 8.55 z-score.

In the experiment with PU.1 (IVT) [1], “GCCTAGCACAAAAAGGGGAAGTTGGGGATGTGCTAGGTCTTGATTCGCTTGACGCTGCTG” yielded a binding signal of 8.45 z-score.

Sequence “GCCTAGCACAAAAAAGGGAAGTGAAGTACGTGCTAGGTCTTGATTCGCTTGACGCTGCTG” showed a binding signal with PU.1 (IVT) [1] of 7.2 z-score.

“GCCTAGCACAAAAAAGGGAAGTGCAAGATGTGCTAGGTCTTGATTCGCTTGACGCTGCTG” displayed a binding signal in the experiment with PU.1 (IVT) [1] of 7.79 z-score.

For “GCCTAGCACAAAAAGGGGAAGTCAAATTGGTGCTAGGTCTTGATTCGCTTGACGCTGCTG”, in the experiment with PU.1 (IVT) [1], the binding signal came to 8.09 z-score.

“GCCTAGCACAAAAGGAGGAAGTACTGTGAGTGCTAGGTCTTGATTCGCTTGACGCTGCTG” yielded a binding signal with PU.1 (IVT) [1] of 7.12 z-score.

On to “GCCTAGCACAAAAAGGGGAAGTACTGCGAGTGCTAGGTCTTGATTCGCTTGACGCTGCTG”, for which the binding signal with PU.1 (IVT) [1] came to 8.58 z-score.

In the case of “GCCTAGCACAAAAAAGGGAAGTGGATGCTGTGCTAGGTCTTGATTCGCTTGACGCTGCTG”, the binding signal with PU.1 (IVT) [1] stood at 7.67 z-score.

The sequence “GCCTAGCACAAAAAGGGGAAGTGATGGCGGTGCTAGGTCTTGATTCGCTTGACGCTGCTG” displayed a binding signal with PU.1 (IVT) [1] of 8.22 z-score.

“GCCTAGCACTTAAACAGGAAGTGTGTAATGTGCTAGGTCTTGATTCGCTTGACGCTGCTG” had a binding signal in the experiment with PU.1 (IVT) [1] of 5.79 z-score.

For “GCCTAGCACTTAAGGAGGAACTGAAACCAGTGCTAGGTCTTGATTCGCTTGACGCTGCTG”, the binding signal with PU.1 (IVT) [2] came to 2.65 z-score.

“GCCTAGCACTAAAGGAGGAACTGAAAACAGTGCTAGGTCTTGATTCGCTTGACGCTGCTG” yielded a binding signal with PU.1 (IVT) [2] of 3.62 z-score.

In the experiment with PU.1 (IVT) [1], “GCCTAGCACTAAAAGAGGAACTGAAACCAGTGCTAGGTCTTGATTCGCTTGACGCTGCTG” gave a binding signal of 6.72 z-score.

Regarding “GCCTAGCACCTGCAAAGGAAGTCTGGGCCGTGCTAGGTCTTGATTCGCTTGACGCTGCTG”, the binding signal in the experiment with PU.1 (IVT) [2] is 0.767 z-score.

In the case of “GCCTAGCACTGGAAGAGGAAGTTGGTTTTGTGCTAGGTCTTGATTCGCTTGACGCTGCTG”, the binding signal in the experiment with PU.1 (IVT) [1] is 7.15 z-score.

In the experiment with PU.1 (IVT) [2], “GCCTAGCACCATTTGTAGAAGTACTGTGCGTGCTAGGTCTTGATTCGCTTGACGCTGCTG” displayed a binding signal of 0.808 z-score.

“GCCTAGCACAAAAAGCAGAAGTGTTCTGTGTGCTAGGTCTTGATTCGCTTGACGCTGCTG” had a binding signal with PU.1 (IVT) [1] of 6.88 z-score.

For the sequence “GCCTAGCACAAAAAGGGGAAGTGCTTTCTGTGCTAGGTCTTGATTCGCTTGACGCTGCTG”, the binding signal with PU.1 (IVT) [1] came out at 8.76 z-score.

“GCCTAGCACAAAAAGGGGAAGTCTGGACTGTGCTAGGTCTTGATTCGCTTGACGCTGCTG” gave a binding signal in the experiment with PU.1 (IVT) [1] of 7.65 z-score.

In turn, “GCCTAGCACAAAAAGGGGAAGTGTGCTGCGTGCTAGGTCTTGATTCGCTTGACGCTGCTG” had a binding signal with PU.1 (IVT) [1] of 8.33 z-score.

Sequence “GCCTAGCACGAAAAGAGGAAGTCAAATTTGTGCTAGGTCTTGATTCGCTTGACGCTGCTG” showed a binding signal with PU.1 (IVT) [1] of 8.44 z-score.

Regarding “GCCTAGCACAGAAAAAGGAAGTGGAATTTGTGCTAGGTCTTGATTCGCTTGACGCTGCTG”, in the experiment with PU.1 (IVT) [1], the binding signal came to 6.29 z-score.

The sequence “GCCTAGCACGAAAAGAGGAAGTCGAATTAGTGCTAGGTCTTGATTCGCTTGACGCTGCTG” registered a binding signal with PU.1 (IVT) [1] of 8.06 z-score.

As to “GCCTAGCACGAAATGAGGAAGTGGCTGGTGTGCTAGGTCTTGATTCGCTTGACGCTGCTG”, the binding signal with PU.1 (IVT) [1] is 7.9 z-score.

In the experiment with PU.1 (IVT) [1], “GCCTAGCACGAAAAGAGGAAGTCAGACTAGTGCTAGGTCTTGATTCGCTTGACGCTGCTG” returned a binding signal of 8.15 z-score.

Sequence “GCCTAGCACGAAAAGAGGAAGTCAAACTTGTGCTAGGTCTTGATTCGCTTGACGCTGCTG” came in with a binding signal with PU.1 (IVT) [1] of 8.22 z-score.

On to “GCCTAGCACGAAAAGAGGAAGTCAAATTCGTGCTAGGTCTTGATTCGCTTGACGCTGCTG”, for which, in the experiment with PU.1 (IVT) [1], the binding signal was 8.31 z-score.

Sequence “GCCTAGCACGAAATGAGGAAGTGCTAGTGGTGCTAGGTCTTGATTCGCTTGACGCTGCTG” yielded a binding signal in the experiment with PU.1 (IVT) [1] of 8.07 z-score.

In the case of “GCCTAGCACGGAAAGAGGAAGTCAAAAATGTGCTAGGTCTTGATTCGCTTGACGCTGCTG”, the binding signal in the experiment with PU.1 (IVT) [1] amounted to 7.85 z-score.

“GCCTAGCACGAAAAGAGGAAGTGGAATTTGTGCTAGGTCTTGATTCGCTTGACGCTGCTG”: the binding signal with PU.1 (IVT) [1] worked out at 8.92 z-score.

In the experiment with PU.1 (IVT) [1], “GCCTAGCACGAAAAGAGGAAGTCAGAAATGTGCTAGGTCTTGATTCGCTTGACGCTGCTG” showed a binding signal of 8.35 z-score.

“GCCTAGCACGAAATGAGGAAGTGAAATTGGTGCTAGGTCTTGATTCGCTTGACGCTGCTG” displayed a binding signal with PU.1 (IVT) [1] of 8.42 z-score.

On to “GCCTAGCACAAAAAAAGGAAATGAAAGTAGTGCTAGGTCTTGATTCGCTTGACGCTGCTG”, for which the binding signal in the experiment with PU.1 (IVT) [1] stood at 3.32 z-score.

In the case of “GCCTAGCACGTCAAAAAAAGGAAAAAGCCGTGCTAGGTCTTGATTCGCTTGACGCTGCTG”, the binding signal with PU.1 (IVT) [2] was 0.885 z-score.

In the experiment with PU.1 (IVT) [1], “GCCTAGCACAAGAAGCGGAAGTGAAAGACGTGCTAGGTCTTGATTCGCTTGACGCTGCTG” had a binding signal of 6.8 z-score.

With “GCCTAGCACAGAAAAAGGAACTGGCTAGAGTGCTAGGTCTTGATTCGCTTGACGCTGCTG”, the binding signal in the experiment with PU.1 (IVT) [2] worked out at 3.75 z-score.

Take “GCCTAGCACCAAAAGAGGAAGTGAGAAGCGTGCTAGGTCTTGATTCGCTTGACGCTGCTG”: the binding signal with PU.1 (IVT) [1] is 8.31 z-score.

Source of the values: article PMC6451091, “NextPBM: a platform to study cell-specific transcription factor binding and cooperativity”.
